Reference: PubChem BioAssay (NCATS)
Unmarked numbers belong to inactive results. Calls of active or inactive are those of the source. The call rests on the fitted dose curve; in most records, active means well fitted inhibition curve with a large enough effect; inconclusive means small, poorly fitted or top-dose-only effect; inactive means flat fitted curve, though single readings scatter.

target: Luciferin 4-monooxygenase (Photinus pyralis) (UniProt P08659); assay: Primary firefly luciferase (FLuc) qHTS assay for identification of artifact compounds. (AID 1845220); conditions: purified firefly luciferase, luminescence, 5 min; series mostly up to 54.1 µM; activity change, negative = inhibition: at the top concentration; further: nearly all actives have a fitted effect of over 60% in size;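 on activity change, negative = inhibition: plate controls were DMSO vehicle for no effect and no enzyme for full effect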
Outline: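 Reaction readout was CCD-imaged luminescence, taken 5 min after adding 10 nM purified firefly enzyme to compound-treated wells holding 10 uM luciferin and ATP in pH 7.6 buffer.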

SMILES	activity change, negative = inhibition	outcome
COC1CC(=O)C23C(=O)NC(CC(C)C)C2C(C)=C(C)C(OO)C3/C=C(\C)CCC(O)C1O (centres undefined)	2.34% [at 25.7 µM]	–
C[C@@H]1C(=O)O[C@H]2[C@H](O)[C@@]34[C@@H]5OC(=O)[C@@]3(O[C@@H]3OC(=O)[C@@H](O)[C@@]34[C@H](C(C)(C)C)[C@H]5O)[C@@]12O	–	inactive [at 25.7 µM]
COc1c(C(C)C)cc2c(c1O)[C@@]1(C(=O)O)CCCC(C)(C)C1CC2 (some centres undefined)	0.197%	–
CCC1NC(=O)C2C(Cl)C(Cl)CN2C(=O)C(C(C)O)NC(=O)CC(c2ccccc2)NC(=O)C(CO)NC1=O (centres undefined)	0.158% [at 25.7 µM]	–
COC1CC(OC2CCC3(C)C(CCC4C3CCC3(C)C(C5=CC(=O)OC5)C(OC(C)=O)CC43O)C2)OC(C)C1OC1OC(CO)C(O)C(O)C1O (centres undefined)	2.85% [at 25.7 µM]	–
CCc1[nH]c2ccc(OC)cc2c1CCN(C)C	-0.124%	–
COc1ccccc1CN[C@H]1C2CCN(CC2)[C@H]1C(c1ccccc1)c1ccccc1	–	inactive
N#C[C@@H](O[C@@H]1O[C@H](CO[C@@H]2O[C@H](CO)[C@@H](O)[C@H](O)[C@H]2O)[C@@H](O)[C@H](O)[C@H]1O)c1ccccc1	-9.45% [at 25.7 µM]	–
COc1cc(CCNCc2ccccc2O)c(OC)cc1C#N	–	inactive
C[C@H]1O[C@@H](O[C@H]2C[C@@H](O)[C@]3(CO)C4C(CC[C@]3(O)C2)[C@@]2(O)CC[C@H](C3=CC(=O)OC3)[C@@]2(C)C[C@H]4O)[C@@H](O)[C@@H](O)[C@H]1O (some centres undefined)	1.12% [at 25.7 µM]	–
Cc1c(Cl)cccc1S(=O)(=O)Nc1nc(CC(=O)N2CCN(C)CC2)cs1	2.73%	–
Cc1cn(C[C@H](N)C(=O)O)c(=O)n(Cc2cc(-c3ccccc3)sc2C(=O)O)c1=O	0.0772%	–
Cc1cccc(NC(=O)N[C@@H]2N=C(c3ccccc3)c3ccccc3N(C)C2=O)c1	4.84%	–
COc1cc(C(=O)O[C@H]2[C@@H]3C=CO[C@@H](O[C@@H]4O[C@H](CO)[C@@H](O)[C@H](O)[C@H]4O)[C@@H]3[C@@]3(CO)O[C@@H]23)ccc1O	–	inactive [at 25.7 µM]
CN1C(=O)c2ccccc2NC(=O)C1Cc1ccccc1 (centres undefined)	2.01%	–
COC(=O)C1(C)CCC(O)C2(C)c3c(O)cc(C(C)C)cc3C(O)C(OC(C)=O)C12 (centres undefined)	1.65% [at 25.7 µM]	–
N#CC(OC1OC(COC2OC(CO)C(O)C(O)C2O)C(O)C(O)C1O)c1ccccc1 (centres undefined)	0.0532% [at 25.7 µM]	–

SMILES	activity change, negative = inhibition	outcome
COC(=O)N1CCN(C(=O)Cc2ccc(Cl)c(Cl)c2)[C@@H](CN2CCCC2)C1	2.48%	–
CC(=O)OC1CC(O)C(C)(C)C2CC(OC(C)=O)C3(C)C(CCC4(C)C(c5ccoc5)C(=O)C5OC543)C12C (centres undefined)	–	inactive [at 25.7 µM]
COC1=CC(=O)O[C@@H](/C=C/c2ccccc2)C1	1.97%	–
COC(=O)[C@@]12C(=O)C(C)C(=O)[C@]1(C)C(C)=C[C@H]1[C@]3(C=O)CC[C@H](OC(C)=O)C(C)(C)[C@H]3CC[C@@]12C (some centres undefined)	3.06% [at 25.7 µM]	–
CC1C/C=C/C(O)C(O)CC/C=C/c2cc(O)cc(O)c2C(=O)O1 (centres undefined)	–	inactive
CC1=CC2/C=C(\C)CCC(O)C3OC(C)(C)OC3CC(=O)OC23C(=O)NC(CC(C)C)C3C1C (centres undefined)	–	inactive [at 25.7 µM]
CN1CCC[C@@H]1Cc1c[nH]c2ccc(Nc3ncccc3[N+](=O)[O-])cc12	–	inactive
CC(=O)O[C@H]1C[C@@H](OC(C)=O)C(C)(C)C2C[C@@H](O)[C@]3(C)C(CC[C@@]4(C)[C@H](C5=CC(=O)OC5O)C[C@H]5O[C@]543)[C@]21C (some centres undefined)	1.47% [at 25.7 µM]	–
C/C=C(\C)C(=O)OC1CC2C(C)(C)OC(=O)CC(OC(C)=O)C2(C)C2CC(OC(=O)C(C)C)C3(C)C(c4ccoc4)CC4OC43C12C (centres undefined)	–	inactive [at 25.7 µM]
CN1C(=O)c2ccccc2NC(=O)[C@]12O[C@@H]2c1ccccc1	-4.67%	–
C[C@@]1(C(=O)O)CC[C@]2(C)CC[C@]3(C)C4=CC(=O)c5cc(O)c(O)cc5[C@]4(C)CC[C@@]3(C)[C@@H]2C1	–	inactive [at 25.7 µM]
C[C@@]12C[C@@H](c3ccoc3)OC(=O)C1CC[C@]1(C)[C@H]2[C@H]2C=C[C@]1(O)C(=O)O2 (some centres undefined)	–	inactive
CN(C(=O)Cc1ccccc1)C(CN1CCCC1)c1ccccc1 (centres undefined)	–	inactive
COC(=O)C1(C)CCC(O)C2(C)c3cc(O)c(C(C)C)cc3C(O)C(OC(C)=O)C12 (centres undefined)	0.0309% [at 25.7 µM]	–
COC1C(O)C(OC2CCC3(C=O)C(CCC4C3CCC3(C)C(C5=CC(=O)OC5)CCC43O)C2)OC(C)C1OC1OC(CO)C(O)C(O)C1O (centres undefined)	4.21% [at 25.7 µM]	–
COCC1OC(=O)c2coc3c2C1(C)C1=C(C3=O)C2CCC(=O)C2(C)CC1O (centres undefined)	–	inactive
CC(C)(O)[C@H]1O[C@H]2CC[C@@]3(C)[C@@](O)(CC[C@H]4Cc5c([nH]c6ccccc56)[C@@]43C)C2=CC1=O	-2.45% [at 25.7 µM]	–
